Results from PubChem BioAssay (Tox21).
Where “and” joins values, the source holds several entries; their conditions need not be identical. Equal entries are not always repeated. Inconclusive results are not listed. A structure can be active in one record and inactive in another. Calls of active or inactive are those of the source. Unless noted, calls come from the whole dose curve; as a rule, active = well fitted curve in the direction sought with a large enough effect in the repeat runs; inconclusive = weak or mixed curves; inactive = no such curve, though single readings can be large; an effect the other way counts as inactive or inconclusive.

Experiments:
[1] = A CellTox Green Cytotoxicity Assay to monitor cytotoxicity in HepG2 cells - 0 hour (AID 1224882); note: nearly all actives have a fitted effect of over 35% in size; note: potency is the fitted concentration of half-maximal effect
Procedure, shortened: (§1)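 HepG2, 600 cells/well premixed w/ CellTox Green; 5 h settle, 37 C/5% CO2; pintool cpd add (DMSO); 37 C, 40 h; fluorescence read at 0, 8, 16, 24, 32, 40 h.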

[2] = A CellTox Green Cytotoxicity Assay to monitor cytotoxicity in HepG2 cells - 32 hour (AID 1224883); note: nearly all actives have a fitted effect of over 50% in size; note: potency is the fitted concentration of half-maximal effect
Procedure, shortened: as §1

[3] = A CellTox Green Cytotoxicity Assay to monitor cytotoxicity in HEK293 cells - 8 hour (AID 1224884); note: nearly all actives have a fitted effect of over 35% in size; note: potency is the fitted concentration of half-maximal effect
Procedure, shortened: (§2)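 Read-out: fluorescence of a cell-impermeant cyanine dye staining DNA of dead cells, proportional to cytotoxicity. HEK293, 600 cells/well with reagent, compound (23 nL DMSO) added after 5 h; reads at 0, 8, 16, 24, 32, 40 h.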

[4] = qHTS RealTime-Glo MT Cell Viability Assay in HepG2 cells - 16 hour (AID 1224885); note: nearly all actives have a fitted effect of over 50% in size
Procedure, shortened: (§3)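 Viability was tracked continuously by NanoLuc luminescence from prosubstrate reduced by living HepG2 cells, at successive time points over 40 h of compound exposure. Cells with reagent were preincubated 5 h at 37 °C before compound addition.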

[5] = qHTS RealTime-Glo MT Cell Viability Assay in HEK293 cells - 24 hour (AID 1224886); note: top concentration of the series differs between compounds; nearly all actives have a fitted effect of over 50% in size
Procedure, shortened: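 Viability tracked continuously by luminescence as live cells reduce a prosubstrate for NanoLuc; HEK293 cells preincubated 5 h, compound-treated at 37 C, and read at 0, 8, 16, 24, 32 and 40 h.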

[6] = qHTS RealTime-Glo MT Cell Viability Assay in HEK293 cells - 8 hour (AID 1224887); note: top concentration of the series differs between compounds; nearly all actives have a fitted effect of over 50% in size
Procedure, shortened: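 Luminescence readout at each listed time point; HEK293, 600 cells/well, RealTime-Glo MT reagent added with cells; compounds pinned (23 nL in DMSO) after 5 h at 37 C; continuous culture at 37 C.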

[7] = A CellTox Green Cytotoxicity Assay to monitor cytotoxicity in HEK293 cells - 16 hour (AID 1224888); note: nearly all actives have a fitted effect of over 35% in size; note: potency is the fitted concentration of half-maximal effect
Procedure, shortened: as §2

[8] = qHTS RealTime-Glo MT Cell Viability Assay in HepG2 cells - 0 hour (AID 1224889); note: nearly all actives have a fitted effect of over 50% in size; note: potency is the fitted concentration of half-maximal effect
Procedure, shortened: as §3

[9] = A CellTox Green Cytotoxicity Assay to monitor cytotoxicity in HepG2 cells - 8 hour (AID 1224890); note: nearly all actives have a fitted effect of over 45% in size; note: potency is the fitted concentration of half-maximal effect
Procedure, shortened: as §1

[10] = target: Estrogen receptor (Homo sapiens) (UniProt P03372); test: qHTS assay to identify small molecule antagonists of the estrogen receptor alpha (ER-alpha) signaling pathway using the BG1 cell line in the presence of 0.1 nM 17-beta-estradiol (AID 1259244); note: nearly all actives have a fitted effect of over 50% in size; note: potency is the fitted concentration of half-maximal effect
Procedure, shortened: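 Luminescence after ONE-Glo (30 min, room temperature) measured ERE-luciferase activity in VM7Luc4E2 cells treated 22 h with compound and 0.1 nM final 17beta-estradiol as stimulator.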

[11] = qHTS assay to identify small molecule phospholipidosis (PLD) inducers (AID 1259344; active = well fitted curve in the direction sought with a large enough effect; an effect the other way counts as inactive or inconclusive)
Procedure, shortened: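 Phospholipid accumulation was scored by imaging: fixed, Hoechst-counterstained HepG2 cells stained with LipidTOX Red after 24 h compound exposure at 37 C. Read-outs were pit count and pit intensity per well or per cell, with amiodarone and DMSO controls.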

[12] = qHTS assay to identify small molecule HDAC inhibitors (AID 1259364);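 note: wild-type HCT-116 cells with endogenous class I/II HDAC activity; top concentration of the series differs between compounds; nearly all actives have a fitted effect of over 45% in size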
Procedure, shortened: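 HCT-116 (wild type), 1,500 cells/well, overnight; compound 2 hr 37C 5% CO2; HDAC-Glo I/II reagent 30 min RT; luminescence readout.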

[13] = qHTS assay to identify small molecule HDAC inhibitors - cell viability counter screen (AID 1259365)
Procedure, shortened: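 Cytotoxicity was gauged in wild-type HCT-116 cells after a brief 2hr treatment with DMSO-dissolved compounds at 37C and 5% CO2, using CellTiter-Glo luminescence developed for 30min at room temperature.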

[14] = qHTS assay to identify small molecule agonists of the sonic hedgehog signaling (Shh) pathway (AID 1259368; calls by dose curve;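 note: NIH/3T3-derived 3T3Gli1-Luc cells carrying a stable Gli1-driven firefly luciferase reporter; series mostly up to about 92 µM; nearly all actives have a fitted effect of over 15% in size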)
Procedure, shortened: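 Read-out: firefly luciferase luminescence from a Gli1 response element reporter stably integrated in NIH/3T3-derived 3T3Gli1-Luc cells, measured 30 min at room temperature after reagent addition. Compound exposure lasted 24 hr at 37 C, 5% CO2.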

[15] = qHTS assay to identify small molecule antagonists of the sonic hedgehog signaling (Shh) pathway (AID 1259369; calls by dose curve; note: nearly all actives have a fitted effect of over 45% in size; note: potency is the fitted concentration of half-maximal effect)
Procedure, shortened: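 Luminescence readout: firefly Luc under Gli1 response element in 3T3Gli1-Luc cells (NIH/3T3 clone). Antagonist mode, stimulation by conditioned medium; compound exposure 24hr at 37 C, 5% CO2.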

[16] = qHTS assay to identify small molecule antagonists of the androgen receptor (AR) signaling pathway using the MDA cell line in the presence of 0.5 nM R1881 - cell viability counter screen (AID 1259242); note: nearly all actives have a fitted effect of over 45% in size; note: potency is the fitted concentration of half-maximal effect
Procedure, shortened: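 Live-cell protease fluorescence, CellTiter-Fluor, 30 min at 37C. Cells: MDA-kb2, 3,000/well, preincubated 5 hr. Compounds plus 0.5 nM R1881 final, 16 hr, 37C, 0% CO2.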

[17] = qHTS assay to identify small molecule agonists of the sonic hedgehog signaling (Shh) pathway - cell viability counter screen (AID 1259366); note: nearly all actives have a fitted effect of over 50% in size; note: potency is the fitted concentration of half-maximal effect
Procedure, shortened: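 Stable Gli1-Luc NIH/3T3 clone, 2,000 cells/well. Compound exposure 24hr at 37C. Read-out: CellTiter-Fluor fluorescence.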

[18] = qHTS assay to identify small molecule antagonists of the sonic hedgehog signaling (Shh) pathway - cell viability counter screen (AID 1259367); note: nearly all actives have a fitted effect of over 55% in size; note: potency is the fitted concentration of half-maximal effect
Procedure, shortened: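 Viability was read by CellTiter-Fluor fluorescence in the same wells, reagent added 23 hr into compound treatment and incubated 1 hr at 37C. The 3T3 Gli1-Luc reporter cells (2,000/well) received conditioned medium after compound and ran 24 hr.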

[19] = qHTS assay to identify small molecule antagonists of the estrogen receptor alpha (ER-alpha) signaling pathway using the BG1 cell line in the presence of 0.1 nM 17-beta-estradiol - cell viability counter screen (AID 1259241); note: nearly all actives have a fitted effect of over 40% in size; note: potency is the fitted concentration of half-maximal effect
Procedure, shortened: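 Viability in VM7Luc4E2 cells after 22 hr compound exposure under 0.1 nM 17beta-estradiol stimulation, by CellTiter-Fluor.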

[20] = target: Androgen receptor (Homo sapiens) (UniProt P10275); test: qHTS assay to identify small molecule antagonists of the androgen receptor (AR) signaling pathway using the MDA cell line in the presence of 0.5 nM R1881 (AID 1259243); note: nearly all actives have a fitted effect of over 50% in size
Procedure, shortened: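 MDA-kb2, MMTV-luc (AR/GR elements); 3,000 cells/well; cpd + 0.5 nM R1881 final; 16 hr 37C, 0% CO2; ONE-Glo 30 min RT; luminescence.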

Measured: Potency

Chain of Estrogen receptor (Homo sapiens) (P03372 whole entry, looked up): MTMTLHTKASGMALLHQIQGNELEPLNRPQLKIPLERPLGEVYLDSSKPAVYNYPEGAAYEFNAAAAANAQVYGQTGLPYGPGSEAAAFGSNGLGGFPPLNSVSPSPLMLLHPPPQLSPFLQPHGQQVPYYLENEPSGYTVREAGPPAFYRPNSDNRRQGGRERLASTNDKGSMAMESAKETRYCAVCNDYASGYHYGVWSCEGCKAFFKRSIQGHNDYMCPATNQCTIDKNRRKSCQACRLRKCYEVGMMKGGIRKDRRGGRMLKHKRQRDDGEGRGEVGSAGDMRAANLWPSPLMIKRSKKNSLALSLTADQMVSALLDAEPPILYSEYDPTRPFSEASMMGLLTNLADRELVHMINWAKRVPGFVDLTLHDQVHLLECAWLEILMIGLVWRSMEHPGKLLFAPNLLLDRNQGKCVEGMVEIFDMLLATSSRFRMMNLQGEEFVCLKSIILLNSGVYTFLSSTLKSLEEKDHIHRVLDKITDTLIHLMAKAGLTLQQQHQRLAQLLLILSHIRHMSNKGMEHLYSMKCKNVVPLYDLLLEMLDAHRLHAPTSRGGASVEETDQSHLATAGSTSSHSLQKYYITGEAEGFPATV
Chain of Androgen receptor (Homo sapiens) (P10275 whole entry, looked up): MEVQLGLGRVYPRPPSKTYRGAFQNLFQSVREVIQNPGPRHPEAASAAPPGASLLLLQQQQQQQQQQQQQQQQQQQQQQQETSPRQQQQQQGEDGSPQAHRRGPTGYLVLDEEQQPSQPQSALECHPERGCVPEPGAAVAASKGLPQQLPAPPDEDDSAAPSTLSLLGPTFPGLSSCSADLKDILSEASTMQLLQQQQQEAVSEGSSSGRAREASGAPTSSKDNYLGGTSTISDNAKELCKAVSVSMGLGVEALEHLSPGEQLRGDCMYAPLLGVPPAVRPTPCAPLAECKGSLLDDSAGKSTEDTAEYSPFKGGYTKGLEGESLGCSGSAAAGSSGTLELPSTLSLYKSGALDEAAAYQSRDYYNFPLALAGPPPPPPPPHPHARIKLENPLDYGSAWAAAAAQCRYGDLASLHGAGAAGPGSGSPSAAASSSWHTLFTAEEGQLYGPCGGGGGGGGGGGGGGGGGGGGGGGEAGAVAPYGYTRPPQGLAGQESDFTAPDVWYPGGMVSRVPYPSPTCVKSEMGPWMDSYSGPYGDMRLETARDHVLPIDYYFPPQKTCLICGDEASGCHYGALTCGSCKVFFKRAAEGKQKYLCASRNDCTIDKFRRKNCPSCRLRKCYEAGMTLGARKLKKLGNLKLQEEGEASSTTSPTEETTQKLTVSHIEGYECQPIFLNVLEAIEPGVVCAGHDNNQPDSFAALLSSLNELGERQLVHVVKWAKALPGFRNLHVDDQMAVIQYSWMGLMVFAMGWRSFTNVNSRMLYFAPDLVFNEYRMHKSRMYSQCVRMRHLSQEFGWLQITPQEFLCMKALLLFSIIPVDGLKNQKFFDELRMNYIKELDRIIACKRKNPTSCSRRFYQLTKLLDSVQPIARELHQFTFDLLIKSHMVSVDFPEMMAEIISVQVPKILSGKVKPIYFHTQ

O=C1OC2(c3ccc(O)cc3Oc3cc(O)ccc32)c2ccccc21
active: [1] 1.55 µM and 301 nM | [2] 616 nM and 301 nM | [3] 692 nM and 848 nM | [7] 616 nM and 1.2 µM | [9] 692 nM and 301 nM
inactive: [4] | [5] | [6] | [8] | [10] | [11] | [12] | [13] | [14] | [15]

Cc1cccc(O)c1C
inactive and 22.5 µM (active): [3]
inactive: [1] | [2] | [4] | [6] | [7] | [16] | [10] | [12] | [17] | [18] | [14] | [15]

O=Cc1ccc(Cl)cc1
inactive: [1] | [2] | [3] | [4] | [5] | [6] | [8] | [9] | [19] | [16] | [20] | [13] | [17] | [18] | [14] | [15]

NC(=Nc1ccccc1)Nc1ccccc1
inactive: [1] | [2] | [3] | [4] | [6] | [7] | [8] | [19] | [16] | [11] | [17] | [18] | [14]
active: [10] 10.9 µM | [15] 2.43 µM

Cc1cc(C2(c3cc(C)c(O)cc3C)OS(=O)(=O)c3ccccc32)c(C)cc1O
inactive: [1] | [2] | [3] | [5] | [6] | [7] | [9] | [10] | [12] | [13] | [14] | [15]
active: [8] 19.5 µM and 15.5 µM | [19] 21.7 µM and 15.4 µM | [16] 24.3 µM and 15.4 µM | [17] 24.3 µM and 12.2 µM | [18] 27.3 µM and 13.7 µM

BrC1CCC(Br)C(Br)CCC(Br)C(Br)CCC1Br (stereo not drawn)
active: [15] 32.6 µM
inactive: [1] | [2] | [3] | [5] | [6] | [7] | [8] | [9] | [19] | [16] | [20] | [10] | [13] | [17] | [18] | [14]
